Assay results from PubChem BioAssay.
Activity calls are given as the source filed them.

What was measured:
Albumin (Bos taurus) = Albumin (Bos taurus) (UniProt P02769); assay: bovine serum albumin binders on microarray, profiling panel, artefact control for SMM control protein annotation, biochemical, small-molecule microarray, Alexa647 label, 635/667 nm fluorescence (AID 1118); conditions: BSA-A647 binding, fluorescence 635 nm, higher = more signal;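 also: score merges 667 nm emission intensity and signal-to-noise per printed compound spot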
[1] = small-molecule microarray binders of probe aXIP, primary screen, biochemical, NeuroSMM set, 635/667 nm fluorescence (AID 1119); conditions: higher = more signal, called active from +8 up or from −8 down;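 also: probe is the protein aXip251-270 applied at 1 µg/mL to compound-printed slides; binding of probe to printed compounds measured as 667 nm fluorescence plus signal to noise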
[2] = small-molecule binders of probe aNOTCH3, primary screen, biochemical, small-molecule microarray, 635/667 nm fluorescence (AID 1120); conditions: higher = more signal;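 also: probe is a biotin-tagged antibody raised against NOTCH3 rather than NOTCH3 protein; score merges spot fluorescence near 667 nm with spot signal to noise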
[3] = small-molecule binders of probe aNOTCH2, primary screen, biochemical, small-molecule microarray, 635/667 nm fluorescence (AID 1121); conditions: higher = more signal;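 also: score merges feature fluorescence read at 667 nm with its signal to noise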
[4] = molecular target: Carbonic anhydrase 2 (Homo sapiens) (UniProt P00918); assay: CAII small-molecule binders, profiling panel, biochemical, small-molecule microarray, Alexa647-labelled CAII (AID 1122); conditions: CAII-A647 binding fluorescence, higher = more signal
[5] = COS7 lysate on small-molecule microarray, probe aHis, 635 nm (AID 1123); conditions: COS7 cell lysate, fluorescence, higher = more signal;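 also: z-score combines 667nm fluorescence intensity with signal-to-noise per printed compound spot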
[6] = compound binding in COS7 lysate, probe aLAP1, primary screen, cell lysate, small-molecule microarray (AID 1124); conditions: probe aLAP1, fluorescence, higher = more signal;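 also: lysate comes from COS7 cells expressing LAP1 and is applied at 0.3 µg/mL; score merges spot fluorescence near 667 nm with signal-to-noise over triplicate slides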
Sam68 (KHDRBS1) = assay: Sam68 small-molecule binders, primary screen, biochemical, small-molecule microarray, 635 nm fluorescence (AID 1125); conditions: small-molecule microarray binding, higher = more signal;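 also: score merges 667 nm channel intensity with signal to noise over triplicate slides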
[7] = system: Chordin-like protein 2 (CHRDL2); assay: CHRDL2 small-molecule binders, primary screen, biochemical, small-molecule microarray, 635 nm fluorescence (AID 1126); conditions: small-molecule microarray binding, fluorescence 635 nm; higher = more signal;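 also: printed compound slides probed with Chrdl2 protein at 4 µg/mL for 1 h at 4 C; score merges 667 nm emission intensity with signal to noise over three replicate slides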
[8] = molecular target: Concanavalin-A (Canavalia ensiformis) (UniProt P02866); assay: ConA small-molecule binders, primary screen, artefact control for SMM control protein annotation, biochemical, small-molecule microarray, Alexa647 label, 635 nm (AID 1127); conditions: ConA-A647 binding fluorescence, higher = more signal;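 also: z combines 667 nm emission intensity with signal-to-noise across three replicate slides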
[9] = anti-His antibody binders, primary screen, artefact control for SMM control protein annotation, biochemical, small-molecule microarray, 635 nm fluorescence (AID 1128); conditions: anti-His Alexa647 antibody binding, higher = more signal;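 also: score merges feature fluorescence with signal-to-noise for each printed compound spot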
[10] = system: Human papillomavirus type 1a E7 protein (residues 1-88); assay: HPV1a E7 small-molecule binders, primary screen, biochemical, small-molecule microarray, residues 1-88, 635 nm (AID 1129); conditions: small-molecule microarray binding, fluorescence 635 nm; higher = more signal
[11] = molecular target: Focal adhesion kinase 1 (Homo sapiens) (UniProt Q05397); assay: small-molecule microarray binders of FAK, primary screen, biochemical, 635/667 nm fluorescence, BSA, DTT (AID 1130); conditions: PTK2 binding, 635 nm fluorescence, higher = more signal;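 also: composite of spot emission at 667 nm and signal to noise over triplicate slides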
[12] = system: Fibrinogen (Alexa647-labelled); assay: fibrinogen binders on compound microarrays, profiling panel, artefact control for SMM control-protein annotation, biochemical, small-molecule microarray, 635/667 nm fluorescence (AID 1131); conditions: fibrinogen-A647 binding fluorescence, higher = more signal;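 also: z-score merges 667 nm fluorescence with per-spot signal-to-noise over triplicate slides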
[13] = molecular target: Follistatin (Homo sapiens) (UniProt P19883); assay: follistatin binders on small-molecule microarrays, primary screen, biochemical, small-molecule microarray, 635/667 nm fluorescence (AID 1132); conditions: FST binding, 635 nm fluorescence, higher = more signal
[14] = molecular target: Fibroblast growth factor 2 (Homo sapiens) (UniProt P09038); assay: FGF2 binders on small-molecule microarrays, primary screen, biochemical, small-molecule microarray, 635/667 nm fluorescence (AID 1133); conditions: small-molecule microarray binding, FGF2, fluorescence 635/667; higher = more signal
[15] = mitochondrial membrane potential change in A549 cells, profiling panel, cell-based, JC-1 fluorescence, basal, 24 h, 100 nL (AID 1138); conditions: higher = more signal;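 also: A549 lung adenocarcinoma cells under basal conditions with no added stimulus; test concentration not given here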
Lefty1 = Lefty1 binders on small-molecule microarrays, primary screen, biochemical, small-molecule microarray, 635/667 nm fluorescence (AID 1139); conditions: small-molecule microarray binding, fluorescence 635/667; higher = more signal
[16] = system: wheat germ agglutinin (Triticum aestivum), Alexa647-labelled; assay: wheat germ agglutinin binders on compound microarrays, profiling panel, artefact control for SMM control-protein annotation, biochemical, small-molecule microarray, 635/667 nm fluorescence (AID 1140); conditions: WGA-A647 binding, 635 nm fluorescence, higher = more signal;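 also: score merges 667 nm feature emission with signal to noise over triplicate slides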
[17] = molecular target: Luciferin 4-monooxygenase (Photinus pyralis) (UniProt P08659); assay: firefly luciferase enzyme inhibitors, primary screen, biochemical, luminescence, purified enzyme, 2006 set (AID 1141); conditions: SteadyGlo luminescence, 30 min, higher = more signal, called active from +8 up or from −8 down;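 also: cell-free assay with purified firefly luciferase at 100 ng per well in PBS; test concentration not given here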
Sequence of Luciferin 4-monooxygenase (Photinus pyralis) (P08659 whole entry, looked up): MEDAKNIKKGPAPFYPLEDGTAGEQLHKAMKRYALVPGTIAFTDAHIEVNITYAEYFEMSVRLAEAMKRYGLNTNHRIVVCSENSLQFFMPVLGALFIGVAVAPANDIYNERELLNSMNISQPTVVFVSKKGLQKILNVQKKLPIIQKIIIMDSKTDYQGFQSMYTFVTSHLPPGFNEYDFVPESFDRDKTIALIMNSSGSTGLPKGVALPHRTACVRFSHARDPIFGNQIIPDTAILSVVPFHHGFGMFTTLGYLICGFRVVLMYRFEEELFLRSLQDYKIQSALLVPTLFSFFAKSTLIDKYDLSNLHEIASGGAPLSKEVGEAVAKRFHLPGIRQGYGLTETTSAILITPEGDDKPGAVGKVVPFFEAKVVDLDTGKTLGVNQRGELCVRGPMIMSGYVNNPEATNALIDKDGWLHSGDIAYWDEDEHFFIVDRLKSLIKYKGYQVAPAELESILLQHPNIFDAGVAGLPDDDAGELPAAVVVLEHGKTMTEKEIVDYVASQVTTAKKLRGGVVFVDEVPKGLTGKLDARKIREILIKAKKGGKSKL

Sequence of Fibroblast growth factor 2 (Homo sapiens) (P09038 whole entry, looked up): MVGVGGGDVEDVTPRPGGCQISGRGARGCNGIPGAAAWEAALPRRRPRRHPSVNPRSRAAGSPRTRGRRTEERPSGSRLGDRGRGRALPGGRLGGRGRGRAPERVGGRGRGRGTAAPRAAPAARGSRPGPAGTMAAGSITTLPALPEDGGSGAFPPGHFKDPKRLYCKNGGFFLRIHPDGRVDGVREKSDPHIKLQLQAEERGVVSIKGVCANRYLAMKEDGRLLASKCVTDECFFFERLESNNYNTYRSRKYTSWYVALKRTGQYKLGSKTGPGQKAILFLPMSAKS
Sequence of Follistatin (Homo sapiens) (P19883 whole entry, looked up): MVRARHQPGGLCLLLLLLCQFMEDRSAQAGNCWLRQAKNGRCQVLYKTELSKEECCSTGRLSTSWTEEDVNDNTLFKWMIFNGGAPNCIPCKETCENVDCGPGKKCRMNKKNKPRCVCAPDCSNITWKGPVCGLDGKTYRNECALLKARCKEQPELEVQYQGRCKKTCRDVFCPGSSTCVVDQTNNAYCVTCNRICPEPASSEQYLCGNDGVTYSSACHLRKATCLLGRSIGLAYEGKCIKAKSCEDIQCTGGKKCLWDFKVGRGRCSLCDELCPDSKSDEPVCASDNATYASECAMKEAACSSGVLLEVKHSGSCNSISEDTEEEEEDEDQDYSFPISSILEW
Sequence of Concanavalin-A (Canavalia ensiformis) (P02866 whole entry, looked up): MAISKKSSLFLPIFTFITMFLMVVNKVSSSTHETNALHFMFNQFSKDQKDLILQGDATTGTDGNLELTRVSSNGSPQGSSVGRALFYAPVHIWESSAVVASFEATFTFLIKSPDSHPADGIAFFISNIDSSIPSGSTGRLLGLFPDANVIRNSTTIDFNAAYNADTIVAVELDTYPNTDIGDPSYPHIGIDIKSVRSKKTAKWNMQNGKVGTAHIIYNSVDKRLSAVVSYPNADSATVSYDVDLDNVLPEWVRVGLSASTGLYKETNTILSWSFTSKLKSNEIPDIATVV
Sequence of Albumin (Bos taurus) (P02769 whole entry, looked up): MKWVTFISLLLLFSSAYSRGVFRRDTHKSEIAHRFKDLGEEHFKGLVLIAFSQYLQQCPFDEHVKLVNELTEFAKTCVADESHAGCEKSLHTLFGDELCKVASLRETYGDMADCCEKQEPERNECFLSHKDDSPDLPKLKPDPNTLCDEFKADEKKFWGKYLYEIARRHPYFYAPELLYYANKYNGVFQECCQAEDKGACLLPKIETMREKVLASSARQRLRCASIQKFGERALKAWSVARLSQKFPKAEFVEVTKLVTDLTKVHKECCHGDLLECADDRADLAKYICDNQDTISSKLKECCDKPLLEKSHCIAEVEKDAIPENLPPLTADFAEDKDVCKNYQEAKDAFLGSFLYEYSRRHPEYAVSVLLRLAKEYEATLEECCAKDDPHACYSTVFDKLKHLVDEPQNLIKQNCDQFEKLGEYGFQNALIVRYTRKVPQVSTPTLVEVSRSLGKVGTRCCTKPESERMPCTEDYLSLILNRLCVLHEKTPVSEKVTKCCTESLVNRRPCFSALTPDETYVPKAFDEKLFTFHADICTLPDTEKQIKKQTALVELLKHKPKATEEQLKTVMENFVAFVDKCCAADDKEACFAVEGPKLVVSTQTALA
Sequence of Focal adhesion kinase 1 (Homo sapiens) (Q05397 whole entry, looked up): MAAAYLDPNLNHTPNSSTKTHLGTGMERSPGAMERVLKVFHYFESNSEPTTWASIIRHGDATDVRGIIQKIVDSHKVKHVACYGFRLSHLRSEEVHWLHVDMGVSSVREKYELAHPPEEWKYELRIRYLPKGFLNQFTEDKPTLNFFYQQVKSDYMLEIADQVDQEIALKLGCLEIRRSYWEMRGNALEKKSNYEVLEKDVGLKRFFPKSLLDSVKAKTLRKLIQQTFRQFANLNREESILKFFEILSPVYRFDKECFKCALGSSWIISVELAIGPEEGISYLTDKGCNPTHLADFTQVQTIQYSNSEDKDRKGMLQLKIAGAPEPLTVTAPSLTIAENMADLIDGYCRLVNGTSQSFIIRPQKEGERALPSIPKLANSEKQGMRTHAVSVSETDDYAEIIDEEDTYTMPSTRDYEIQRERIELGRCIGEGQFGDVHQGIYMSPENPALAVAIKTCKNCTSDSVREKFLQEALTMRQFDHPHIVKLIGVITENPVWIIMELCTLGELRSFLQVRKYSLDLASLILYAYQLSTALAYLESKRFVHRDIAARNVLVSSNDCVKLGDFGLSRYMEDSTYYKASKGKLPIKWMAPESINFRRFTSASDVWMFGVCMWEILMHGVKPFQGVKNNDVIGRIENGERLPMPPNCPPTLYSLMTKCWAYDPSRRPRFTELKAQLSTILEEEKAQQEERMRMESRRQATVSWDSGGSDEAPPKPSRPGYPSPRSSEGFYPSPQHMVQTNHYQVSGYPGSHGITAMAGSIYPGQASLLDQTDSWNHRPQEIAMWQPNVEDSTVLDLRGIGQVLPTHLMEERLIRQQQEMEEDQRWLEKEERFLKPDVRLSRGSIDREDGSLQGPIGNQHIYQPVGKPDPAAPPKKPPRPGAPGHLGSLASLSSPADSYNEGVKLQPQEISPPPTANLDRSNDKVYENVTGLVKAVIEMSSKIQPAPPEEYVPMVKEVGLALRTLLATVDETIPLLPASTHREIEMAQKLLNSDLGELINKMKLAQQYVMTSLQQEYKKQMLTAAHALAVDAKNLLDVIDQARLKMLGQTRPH

| Compound | composite z-score (Albumin (Bos taurus)) | composite Z-score [1] | composite z-score [2] | composite z-score [3] | composite z-score [4] | composite z-score [5] | composite z-score [6] | composite z-score (Sam68 (KHDRBS1)) | composite z-score [7] | composite z-score [8] | composite z-score [9] | composite z-score [10] | composite z-score [11] | composite z-score [12] | composite z-score [13] | composite z-score [14] | z-score [15] | composite z-score (Lefty1) | composite z-score [16] | z-score [17] |
| --- | --- | --- | --- | --- | --- | --- | --- | --- | --- | --- | --- | --- | --- | --- | --- | --- | --- | --- | --- | --- |
| NC(=O)N1C(=O)C2C(C1=O)C1C=C(c3ccc(CO)cc3)C2C(C2CC2)N1Cc1cc2c(cc1Br)OCO2 (stereo not given) | 0.585 | 0.219 (inactive) | -0.0377 | -0.0745 | 0.762 | 1.32 | -0.421 | 0.61 | -0.312 | 0.574 | 2.29 | 0.066 | 0.138 | 0.157 | 0.197 | -0.149 | 1.96 | 0.828 | 0.216 | -2.17 (inactive) |
| CC(C)(C)OC(=O)CC[C@]1(C(=O)NCc2ccccc2)N=C(c2ccc(OCCCO)cc2)O[C@H]1c1ccccc1N=[N+]=[N-] | 1 | -0.286 (inactive) | 0.197 | 0.0272 | 0.498 | 2.97 | 0.521 | 1.34 | -0.0443 | 1.16 | 2.59 | 1.25 | 0.245 | 1.01 | 1.42 | 1.3 | 0.566 | 0.459 | 1.42 | -9.8 (active) |
| C=CCC(OC(C)=O)[C@@H]1[C@@H](N(Cc2ccc(-c3ccccc3)cc2)C(=O)c2ccc(-c3ccccc3)cc2)c2cc(OCCCO)ccc2N1C(=O)c1ccc(-c2ccccc2)cc1 (stereo not given in full) | 0.0452 | -0.254 (inactive) | 0.11 | 0.0086 | -0.0914 | 0.57 | -0.0163 | -0.821 | 0.0312 | -0.473 | -0.726 | 0.274 | 0.63 | -0.705 | 0.288 | -0.215 | 2.51 | -0.418 | 0.0316 | -1.15 (inactive) |
| CC(C)[C@@H](C(=O)O)n1cc(-c2ccccn2)nn1 | 0.69 | 0.516 (inactive) | -0.146 | 0.0571 | 0.525 | 0.708 | 0.242 | 0.522 | -0.119 | 0.556 | 2.19 | 1.08 | 0.113 | 0.811 | -0.0164 | 0.712 | 1.88 | 0.0234 | 0.957 | -0.495 (inactive) |
| C=C(COC)C(=O)CC[C@H](OC(=O)c1ccccc1-c1ccccc1C(=O)O)c1ccccc1OCCO | -0.714 | 1.42 (inactive) | -0.0881 | -0.126 | 0.59 | 0.125 | 0.283 | 0.452 | -0.0006 | 0.7 | -0.307 | 0.536 | -0.203 | -0.591 | 0.905 | 0.855 | 0.904 | 0.655 | -0.179 | -3.05 (inactive) |
